In PubChem BioAssay AID738 (SRMLSC, 2007) one finds inhibition data, which are given here for 30 compounds.

About 4,900 (5%) of roughly 98,000 compounds were called active. Shown is part of a subset that was picked to be rich in actives. A number with no mark means an inactive call. Cut-off read from the data, not from the text of the source: active = inhibition above about 30%; inactive = the rest.

The test in a line: growth inhibition of yeast control strain, primary screen, counter-screen for post-Golgi transport modulator project (AID 738). The following applies: efflux-deficient yeast background strain, growth absorbance A615, 16 h; at 10 µM; stronger effect = higher value. On the technique in general: Counterscreens check selectivity or assay interference.
A word on the inhibition: it is the change of the read-out against control, counted positive when it falls. In the case of `CC(C)(C)c1ccc(CN2C(=O)CN=C(c3ccccc3)c3ccccc32)cc1`, the inhibition was 33.8% (active). For `CCC(=NCc1ccco1)c1c(O)n(Cc2ccccc2)c(=O)[nH]c1=O` the value was 15.9%; for `N#Cc1ccc(Cn2cc(C(=O)c3ccco3)c3ccccc32)cc1`, 38.7% (active). For `CC(=O)Nc1ccccc1C(=O)OCC(=O)c1cccc2ccccc12` the value was 0.9%; for `Cn1c(O)c(C=NCCCC(=O)O)c(=O)n(C)c1=O`, 2.29%; for `O=C(c1cc2nc(-c3ccccc3)cc(-c3ccccc3)n2n1)N1CCC2(CC1)OCCO2`, 29.5%.

Consider `CCNc1nc2[nH]c(=O)c3c(c2s1)OC(N)=C(C#N)C3c1cccs1` (stereo not given), for which the inhibition was 5.65%.

Take `Cc1ccc(N(C)C(=O)Oc2cccc3ccc(C)nc23)cc1`: the inhibition was 5.47%. For `COc1ccc(C(=O)C2CN(C)CC2C(=O)c2ccc(OC)cc2)cc1` (stereo not given) the value was 20.5%; for `O=c1c2ccccc2nc(-c2ccc(Cl)cc2Cl)n1-c1ccncc1`, 9.41%. On to `CC(=O)c1ccc(OC(NC(=O)Cc2ccccc2)C(Cl)(Cl)Cl)cc1` (stereo not given), for which the inhibition is 4.53%. Under `Cc1ccc(Cn2c(C)c3cnn(CC(=O)N4CCC5(CC4)OCCO5)c(=O)c3c2C)cc1` stands -1.49%. Under `CCOC(=O)C1SC2(C(F)(F)C(F)F)CC1(O)c1c(c(OC)c3occc3c1OC)O2` (stereo not given) stands 33.6% (active); under `CCOP(=S)(OCC)SCOC(=O)NCC(=O)OC`, 4.53%.

`CCC(=NCCCO)c1c(O)n(-c2ccc(OC)cc2)c(=O)[nH]c1=O`: the inhibition was 3.64%. For `COc1ccccc1-n1c(O)c(C=NC2CC2)c(=O)[nH]c1=O` the value was 6.8%; for `CC(=O)c1c(O)n(C2CCCCCC2)c(=O)[nH]c1=O`, 19.8%.

In the case of `CCOc1ccc(CN(CCCl)CCCl)cc1C(=O)OC`, the inhibition is 22.7%. For `CC[N+](CC)(CC)CCCCCCCCCC[N+](CC)(CC)CC`, the inhibition was -4.82%. On to `COc1ccc(C(=O)CC2C(=O)N(C)C(=O)N(C)C2=O)cc1`, for which the inhibition is 6.25%. Take `O=C(CN1CCCCC1)Nc1ccc(Br)cc1C(=O)c1ccccc1Cl`: the inhibition is 29.2%. Under `CCCCCCN=C(CC)c1c(O)n(CCCC)c(=O)[nH]c1=O` stands 36.3% (active); under `COc1cc(Cn2c(N)c(C(=O)NCc3ccco3)c3nc4ccccc4nc32)cc(OC)c1OC`, 7.01%. Consider `O=[N+]([O-])c1ccc(C2C3C(c4ccccc4)=NC4(CCCCC4)N32)cc1` (stereo not given), for which the inhibition is 18%. As to `COc1ccc(CCn2c(O)c(C=NCCCn3ccnc3)c(=O)[nH]c2=O)cc1OC`, the inhibition was 2.05%. `CCCCn1c(O)c(C(CC)=NCc2ccco2)c(=O)[nH]c1=O`: the inhibition is 16.6%.

As to `Cc1nc2ccccn2c1P(=S)(N1CCCCC1)N1CCCCC1`, the inhibition is 49.1% (active).

Consider `OC(CNC1CCCCC1)c1ccccc1` (stereo not given), for which the inhibition is 5.79%. For `CCC(=NCCc1ccccc1)c1c(O)n(C2CCCCC2)c(=O)[nH]c1=O` the value was 70.8% (active); for `CN1CCC(N(C)Cc2cccnc2)CC1`, 7.07%.
